These results are taken from PubChem BioAssay.

The nature of assay [1]: stimulators of insulin release from INS-1E, primary screen, cell-based, 5 mM glucose, NPC library (AID 1117329). Further: reference of the scale not given here. Particulars: rat INS-1E insulin secretion, at 10 µM, active compounds read high.
A short description of assay [2]: growth inhibition of GSK3B-pretreated HCT116 cells – cell-based, CellTiter-Glo, 0.2 to 20 µM (AID 1117336;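 active means compounds lowering colon cancer cell viability after pretreatment blocking the GSK3B kinase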). Particulars: HCT116 viability after GSK3B inhibitor, at 20 µM, active compounds read high.
Assay [3] can be described thus: inhibition of endothelial tube formation, primary screen, imaging, VEGF stimulated, CD31 staining, tube area, NPC library (AID 1117340;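 active means compound that reduces growth-factor-driven endothelial tube area in a mixed cell culture, no cutoff stated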). The settings on record: VEGF-stimulated ADSC/ECFC co-culture, at 10 µM, active compounds read high.
A short description of assay [4]: GLP1 release stimulators, primary, NCI-H716, NPC library (AID 1117341;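 active means compound raises GLP1 secretion from the human gut endocrine cells, with no numeric limit stated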; further: reference of the scale not given here). Particulars: NCI-H716 cells, at 10 µM, active compounds read high.
The nature of assay [5]: HCT116 colon cancer cell growth inhibition, primary screen, CellTiter-Glo luminescence, NPC library (AID 1117342;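 active means compounds that lower survival of HCT116 colon cancer cells in the luminescence readout, no numeric limit stated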). Particulars: at 20 µM (top of the series).
A short description of assay [6]: reduced SW480 viability measured with CellTiter-Glo, NPC library, primary (AID 1117343;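 active means compounds that lower viability of the colon cancer cells in the luminescence readout, with no numeric limit stated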). Particulars: CellTiter-Glo luminescence; at 20 µM (top of the series).
Assay [7] is described as follows: NPC library primary testing for decreased DLD-1 cell viability via CellTiter-Glo (AID 1117346;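 active means compounds that lower survival of DLD-1 colon cancer cells in the luminescence readout, no cutoff given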). The settings on record: DLD-1 viability, CellTiter-Glo luminescence; at 20 µM (top of the series).
Assay [8] addresses 6-phosphogluconate dehydrogenase, decarboxylating (Homo sapiens) (UniProt P52209). Put plainly: inhibition of human phosphogluconate dehydrogenase – biochemical, recombinant enzyme, NADPH absorbance, primary screen (AID 1159550;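 active means at least 20% inhibition of 6-phosphogluconate dehydrogenase activity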). The settings on record: recombinant 6PGD, NADPH absorbance 341 nm; at 10 µM; active compounds read high.

Unmarked numbers belong to inactive results. Active and inactive are the calls of the source.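 How the source made its calls, unless noted: active means compound raises insulin release from rat beta cells at 5 mM glucose, no numeric limit stated; inactive means the rest.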

Sequence of 6-phosphogluconate dehydrogenase, decarboxylating (Homo sapiens) (P52209 whole entry, looked up): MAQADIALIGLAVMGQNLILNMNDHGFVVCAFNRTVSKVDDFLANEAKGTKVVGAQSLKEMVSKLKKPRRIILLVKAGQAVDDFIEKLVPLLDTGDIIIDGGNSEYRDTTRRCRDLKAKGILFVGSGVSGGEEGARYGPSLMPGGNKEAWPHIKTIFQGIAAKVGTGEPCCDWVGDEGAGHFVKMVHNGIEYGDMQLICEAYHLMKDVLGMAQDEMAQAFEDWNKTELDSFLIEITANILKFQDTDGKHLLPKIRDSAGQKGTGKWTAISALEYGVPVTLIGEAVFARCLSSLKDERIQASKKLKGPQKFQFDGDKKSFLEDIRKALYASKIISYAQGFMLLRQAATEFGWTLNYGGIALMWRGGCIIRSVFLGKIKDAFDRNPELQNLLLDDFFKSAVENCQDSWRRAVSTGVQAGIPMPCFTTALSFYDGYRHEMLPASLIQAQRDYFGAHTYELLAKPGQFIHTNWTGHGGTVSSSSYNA

Regarding `C[C@@H]1C[C@H]2[C@@H]3CCC4=CC(=O)C=C[C@]4(C)[C@@]3(F)[C@@H](O)C[C@]2(C)[C@H]1C(=O)CO`, the insulin secretion stimulation in assay [1] is 7.5%. The viability decrease in assay [2] was -14.3%. The tube area decrease in assay [3] is 6.7%. Also, the GLP1 secretion stimulation in assay [4] was -0.7%. In addition, the inhibition of viability in assay [5] is 9.7%. Further, the viability decrease (inhibition) was 3.5% in assay [6] and -5% in assay [7].
Regarding `COc1cc(C(=O)NS(=O)(=O)c2ccccc2C)ccc1Cc1cn(C)c2ccc(NC(=O)OC3CCCC3)cc12`, in assay [1], the insulin secretion stimulation is 3.85%. Further, the viability decrease in assay [2] is 106% (active). The tube area decrease in assay [3] is 44.5% (active). Moreover, the GLP1 secretion stimulation in assay [4] is 19.5%. Also, the inhibition of viability in assay [5] was 106% (active). The viability decrease (inhibition) in assay [6] is 120% (active); in assay [7] it was 98.2% (active).
On to `CCC(=O)O[C@]1(C(=O)SCF)[C@H](C)C[C@H]2[C@@H]3C[C@H](F)C4=CC(=O)C=C[C@]4(C)[C@@]3(F)[C@@H](O)C[C@@]21C`, for which the insulin secretion stimulation in assay [1] was 0.4%. Further, in assay [2], the viability decrease is -30.2%. Further, in assay [3], the tube area decrease is -19.4%. Also, the GLP1 secretion stimulation in assay [4] was 9.8%. The inhibition of viability in assay [5] is 6.27%. The viability decrease (inhibition) was 39.6% in assay [6] and -7.2% in assay [7].
Turning to `CCOc1cc(CC(=O)N[C@@H](CC(C)C)c2ccccc2N2CCCCC2)ccc1C(=O)O`, in assay [1], the insulin secretion stimulation was 43.9% (active). For the same molecule, the viability decrease in assay [2] was 70.5% (active). Also, the tube area decrease in assay [3] was -11.3%. For the same molecule, the GLP1 secretion stimulation in assay [4] was 0.5%. Moreover, the inhibition of viability in assay [5] is 29.7%. For the same molecule, the values for the viability decrease (inhibition) in assay [6] and in assay [7] were 68.3% (active) and 33.3%, respectively.
As to `NS(=O)(=O)c1cc(C(=O)O)c(NCc2ccco2)cc1Cl`, in assay [1], the insulin secretion stimulation was -2%. Moreover, the viability decrease in assay [2] was -10.1%. In assay [3], the tube area decrease is 13%. Also, the GLP1 secretion stimulation in assay [4] is 0.9%. In addition, in assay [5], the inhibition of viability was -10.4%. The results for the viability decrease (inhibition) in assay [6] and in assay [7] were -18% and -1.6%, respectively.
For the molecule `Nc1c2c(nc3c1CCC3)CCCC2`, the insulin secretion stimulation in assay [1] is 21.2% (active). Also, the viability decrease in assay [2] was -1.35%. Besides, in assay [3], the tube area decrease is 20.5%. The GLP1 secretion stimulation in assay [4] is 4.4%. The inhibition of viability in assay [5] is 1%. For the same molecule, the results for the viability decrease (inhibition) in assay [6] and in assay [7] were 4.4% and -5.95%, respectively.
For the molecule `O=C(c1ccc(F)cc1)C1CCN(CCn2c(=S)[nH]c3ccccc3c2=O)CC1`, the insulin secretion stimulation in assay [1] was -1.4%. In addition, the viability decrease in assay [2] was 63.4% (active). Moreover, the tube area decrease in assay [3] is -7.4%. In addition, the GLP1 secretion stimulation in assay [4] is 3.7%. Also, in assay [5], the inhibition of viability is 69.7% (active). For the same molecule, the viability decrease (inhibition) in assay [6] was 69.7% (active); in assay [7] it was 59.8% (active).
`COCCCC/C(=N\OCCN)c1ccc(C(F)(F)F)cc1`: the insulin secretion stimulation in assay [1] is 1.6%. In assay [2], the viability decrease is -112%. Moreover, the tube area decrease in assay [3] was -2.4%. Besides, the GLP1 secretion stimulation in assay [4] is -1.9%. The inhibition of viability in assay [5] is 37.3%. Besides, the viability decrease (inhibition) in assay [6] was 15.4%; in assay [7], 23.5%.
On to `O=C(NCCO[N+](=O)[O-])c1cccnc1`, for which the insulin secretion stimulation in assay [1] was 1.2%. Moreover, the viability decrease in assay [2] is -0.2%. The tube area decrease in assay [3] was -25.1%. Besides, the GLP1 secretion stimulation in assay [4] was -1.4%. In addition, the inhibition of viability in assay [5] is 6%. In addition, the viability decrease (inhibition) was 0.2% in assay [6] and -3.2% in assay [7].
In the case of `COc1cc(C(=O)NC2CCCNC2)cc(OC)c1OC` (stereo unspecified), the insulin secretion stimulation in assay [1] was 1.6%. Besides, the viability decrease in assay [2] is -5.2%. Moreover, the tube area decrease in assay [3] was 0.1%. Also, in assay [4], the GLP1 secretion stimulation was 3.3%. Moreover, in assay [5], the inhibition of viability is 0.8%. Moreover, the viability decrease (inhibition) in assay [6] is 37.5%; in assay [7], 15.8%.
In the case of `CC[C@@]1(O)C(=O)OCc2c1cc1n(c2=O)Cc2cc3c(CN(C)C)c(O)ccc3nc2-1`, the insulin secretion stimulation in assay [1] is 0.5%. Also, the viability decrease in assay [2] is 61.2% (active). For the same molecule, in assay [3], the tube area decrease was 107% (active). For the same molecule, the GLP1 secretion stimulation in assay [4] was -4.3%. In assay [5], the inhibition of viability was 52.2% (active). Further, the values for the viability decrease (inhibition) in assay [6] and in assay [7] were 75% (active) and 67.8% (active), respectively.
In the case of `C[C@@H]1CN(CCCn2c3ccccc3c3ccccc32)C[C@H](C)N1`, the insulin secretion stimulation in assay [1] was 16.2%. Besides, the viability decrease in assay [2] is 97.5% (active). In addition, the tube area decrease in assay [3] was 48.2% (active). Besides, in assay [4], the GLP1 secretion stimulation is 20% (active). Moreover, the inhibition of viability in assay [5] is 107% (active). Moreover, the figures for the viability decrease (inhibition) in assay [6] and in assay [7] were 128% (active) and 82.7% (active), respectively.
For `CCCOc1ccc(C(=O)OCCN(CC)CC)cc1N`, the insulin secretion stimulation in assay [1] was 1.5%. Moreover, in assay [2], the viability decrease was 47.8%. In addition, the tube area decrease in assay [3] is -3.5%. Besides, the GLP1 secretion stimulation in assay [4] is -1%. Further, in assay [5], the inhibition of viability was 74.2% (active). In addition, the viability decrease (inhibition) was 36% in assay [6] and 90.1% (active) in assay [7].
Turning to `Nc1nc(=S)c2[nH]cnc2[nH]1`, the insulin secretion stimulation in assay [1] was -2%. Further, the viability decrease in assay [2] was 47.4% (active). The tube area decrease in assay [3] is 104% (active). Also, the GLP1 secretion stimulation in assay [4] was 1.9%. Also, the inhibition of viability in assay [5] was 96.4% (active). For the same molecule, the viability decrease (inhibition) in assay [6] is 101% (active); in assay [7], 52.9% (active). Moreover, the inhibition in assay [8] was 4.15%.
Regarding `CCOC(=O)C1=C[C@]2(CC)CCCN3CCc4c(n1c1ccccc41)[C@@H]32`, in assay [1], the insulin secretion stimulation was -1.7%. In assay [2], the viability decrease was 14.4%. In addition, the tube area decrease in assay [3] was 41% (active). The GLP1 secretion stimulation in assay [4] is 2.8%. In addition, the inhibition of viability in assay [5] was -3.2%. Besides, the viability decrease (inhibition) in assay [6] was 61.3% (active); in assay [7], 2.25%. Further, the inhibition in assay [8] was 13.5%.
For the molecule `CCn1cc(C(=O)O)c(=O)c2cnc(N3CCNCC3)nc21`, the insulin secretion stimulation in assay [1] was 1.5%. Also, the viability decrease in assay [2] is -23.1%. The tube area decrease in assay [3] was 0.7%. Besides, in assay [4], the GLP1 secretion stimulation is -1.8%. The inhibition of viability in assay [5] is -0.3%. In addition, the viability decrease (inhibition) was -4.5% in assay [6] and -15.1% in assay [7]. Besides, the inhibition in assay [8] was 6.84%.
Turning to `NC(=O)c1ncn([C@@H]2O[C@H](CO)[C@@H](O)[C@H]2O)n1`, the insulin secretion stimulation in assay [1] is 0%. For the same molecule, the viability decrease in assay [2] was -32.4%. Besides, the tube area decrease in assay [3] was 25.6%. The GLP1 secretion stimulation in assay [4] was 0.7%. Further, the inhibition of viability in assay [5] is -15.3%. Besides, the viability decrease (inhibition) in assay [6] is -29.6%; in assay [7], 11.6%. The inhibition in assay [8] is 16.1%.
Consider `COC(=O)N/N=C/c1c[n+]([O-])c2ccccc2[n+]1[O-]`, for which, in assay [1], the insulin secretion stimulation is 1.9%. In addition, the viability decrease in assay [2] is 18.7%. Besides, the tube area decrease in assay [3] is 22.2%. Also, the GLP1 secretion stimulation in assay [4] was 5.7%. Besides, the inhibition of viability in assay [5] is -3%. In addition, the results for the viability decrease (inhibition) in assay [6] and in assay [7] were -10.2% and -4.9%, respectively. Moreover, the inhibition in assay [8] is 11.2%.
